# From ChEMBL document CHEMBL1157539, “Thousands of chemical starting points for antimalarial lead identification” (Nature, 2010)
# Tested on: HepG2
# Assay: GSK_TCMDC: Percent inhibition of human HepG2 cell line. Test compounds present at 10uM.
# Type: functional
row,SMILES,Inhibition
1,COc1cccc2c(NCCNc3ccnc4c(OC)cccc34)ccnc12.Cl,11%
2,Cc1nc(C)c(CC(=O)Nc2ccc(-c3cccc(-c4nc5cc(C(F)(F)F)ccc5[nH]4)c3)cc2)s1,67%
3,O=C(NC1CCN(c2ccnc3cc(Cl)ccc23)C1)c1ccc(F)cc1F.O=C(O)C(F)(F)F (stereo not drawn),31%
